Assay results reported in PubChem BioAssay AID1159580 (chemical genetic matrix, 2015).
The whole screen tested about 5,500 compounds, of which about 2,000 (36%) were called active. Not shown: some 18% with an inconclusive outcome. No stated cut-off is given here; in the data, active means normalized growth mostly below about 0.91 (no sharp cut-off); inconclusive means no clear call, values can overlap the other calls; inactive means mostly above about 0.92. The list shows a part of the results.

Assay: chemical genetic growth profiling, strain panel (AID 1159580);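 further: tested at 20 µM; growth read once vehicle control cultures reached saturation at 30 °C; 1 = growth at the plate median or of vehicle wells; lower values mean less growth of the strain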
Settings: S. cerevisiae deletion strains, growth OD
[1] = locus YAL021C, strain ccr4, active compounds read low
[2] = locus YAL026C, strain drs2, active compounds read low
[3] = locus YAL030W, strain snc1, active compounds read low
[4] = locus YBL061C, strain skt5, active compounds read low
[5] = locus YBR009C, strain hhf1, active compounds read low
[6] = locus YBR023C, strain chs3, active compounds read low
[7] = locus YBR171W, strain sec66, active compounds read low
[8] = locus YBR231C, strain swc5, active compounds read low
[9] = locus YBR279W, strain paf1, active compounds read low
[10] = locus YCL011C, strain gbp2, active compounds read low
[11] = locus YCL016C, strain dcc1, active compounds read low
[12] = locus YCL061C, strain MRC1, active compounds read low
[13] = locus YCL069W, strain vba3, active compounds read low
[14] = locus YCR088W, strain abp1, active compounds read low
[15] = locus YDL005C, strain med2, active compounds read low
[16] = locus YDL040C, strain nat1, active compounds read low
[17] = locus YDR001C, strain nth1, active compounds read low
[18] = locus YDR069C, strain doa4, active compounds read low
[19] = locus YDR137W, strain rgp1, active compounds read low
[20] = locus YDR159W, strain sac3, active compounds read low
[21] = locus YDR297W, strain sur2, active compounds read low
[22] = locus YDR334W, strain swr1, active compounds read low
[23] = locus YDR335W, strain msn5, active compounds read low
[24] = locus YDR392W, strain spt3, active compounds read low
[25] = locus YEL003W, strain gim4, active compounds read low
[26] = locus YEL037C, strain rad23, active compounds read low
[27] = locus YEL061C, strain CIN8 (second series), active compounds read low
[28] = locus YER015W, strain faa2, active compounds read low
[29] = locus YER016W, strain bim1, active compounds read low
[30] = locus YER111C, strain swi4, active compounds read low
[31] = locus YER155C, strain BEM2 (second series), active compounds read low
[32] = locus YFR010W, strain ubp6, active compounds read low
[33] = locus YGL167C, strain pmr1, active compounds read low
[34] = locus YGL173C, strain kem1, active compounds read low
[35] = locus YGL227W, strain vid30, active compounds read low
[36] = locus YGL240W, strain doc1, active compounds read low
[37] = locus YGL253W, strain hxk2, active compounds read low
[38] = locus YHR013C, strain ard1, active compounds read low
[39] = locus YHR027C, strain rpn1, active compounds read low
[40] = locus YHR142W, strain chs7, active compounds read low
[41] = locus YJL092W, strain hpr5, active compounds read low
[42] = locus YJL095W, strain BCK1 (second series), active compounds read low
[43] = locus YJL115W, strain asf1, active compounds read low
[44] = locus YJL129C, strain trk1, active compounds read low
[45] = locus YJL154C, strain vps35, active compounds read low
[46] = locus YJL164C, strain tpk1, active compounds read low
[47] = locus YJL166W, strain qcr8, active compounds read low
[48] = locus YKL160W, strain elf1, active compounds read low
[49] = locus YKR026C, strain gcn3, active compounds read low
[50] = locus YKR091W, strain srl3, active compounds read low
[51] = locus YLL001W, strain dnm1, active compounds read low
[52] = locus YLL026W, active compounds read low
[53] = locus YLL041C, strain sdh2, active compounds read low
[54] = locus YLR027C, strain aat2, active compounds read low
[55] = locus YLR221C, strain rsa3, active compounds read low
[56] = locus YLR258W, strain gsy2, active compounds read low
[57] = locus YLR262C, strain YPT6 (second series), active compounds read low
[58] = locus YLR320W, strain mms22, active compounds read low
[59] = locus YLR342W, strain FKS1, active compounds read low
[60] = locus YLR357W, strain rsc2, active compounds read low
[61] = locus YLR370C, strain arc18, active compounds read low
[62] = locus YLR384C, strain iki3, active compounds read low
[63] = locus YML120C, strain ndi1, active compounds read low
[64] = locus YMR058W, strain fet3, active compounds read low
[65] = locus YMR125W, strain sto1, active compounds read low
[66] = locus YMR129W, active compounds read low
[67] = locus YMR205C, strain PFK2, active compounds read low
[68] = locus YMR231W, strain pep5, active compounds read low
[69] = locus YNL071W, strain lat1, active compounds read low
[70] = locus YNL209W, strain ssb2, active compounds read low
[71] = locus YNL248C, strain rpa49, active compounds read low
[72] = locus YNL322C, strain KRE1 (second series), active compounds read low
[73] = locus YNR049C, strain mso1, active compounds read low
[74] = locus YOR001W, strain rrp6, active compounds read low
[75] = locus YOR070C, strain gyp1, active compounds read low
[76] = locus YOR080W, strain dia2, active compounds read low
[77] = locus YOR083W, strain WHI5, active compounds read low
[78] = locus YOR106W, strain vam3, active compounds read low
[79] = locus YOR265W, strain rbl2, active compounds read low
[80] = locus YOR270C, strain vph1, active compounds read low
[81] = locus YOR290C, strain snf2, active compounds read low
[82] = locus YPL051W, strain arl3, active compounds read low
[83] = locus YPL078C, strain atp4, active compounds read low
[84] = locus YPL106C, strain sse1, active compounds read low
[85] = locus YPL240C, strain hsp82, active compounds read low

Measured: normalized growth

CCCCCCCCCCCCCCCCOP(=O)([O-])OCC[N+](C)(C)C
inactive: locus YHR030C, strain SLT2, active compounds read low 0.971 | locus YHR079C, strain IRE1, active compounds read low 0.967 | locus YJL095W, strain BCK1, active compounds read low 0.985 | locus YJR066W, strain TOR1, active compounds read low 0.915 | locus YLR113W, strain HOG1, active compounds read low 1.07 | locus YNL183C, strain NPR1, active compounds read low 0.912 | locus YOR231W, strain MKK1, active compounds read low 0.953 | locus YPL256C, strain CLN2, active compounds read low 1.01
active: [1] 0.0619 | [2] 0.0625 | [3] 0.0575 | [4] 0.0614 | [5] 0.0673 | [6] 0.0636 | [7] 0.0767 | [8] 0.0637 | [9] 0.0644 | [10] 0.0569 | [11] 0.0649 | [12] 0.0638 | [13] 0.0585 | [14] 0.0589 | [15] 0.0739 | [16] 0.062 | [17] 0.0559 | [18] 0.0612 | [19] 0.105 | [20] 0.0874 | locus YDR195W, strain ref2 0.133 | [21] 0.0626 | [22] 0.0607 | [23] 0.0579 | [24] 0.0822 | [25] 0.0548 | [26] 0.0549 | [27] 0.0587 | [28] 0.0638 | [29] 0.0622 | [30] 0.0695 | [31] 0.0842 | [32] 0.0648 | [33] 0.0766 | [34] 0.082 | [35] 0.0637 | [36] 0.0747 | [37] 0.0509 | [38] 0.14 | [39] 0.0701 | [40] 0.0698 | [41] 0.0564 | [42] 0.0584 | [43] 0.0702 | [44] 0.0808 | [45] 0.0578 | [46] 0.0591 | [47] 0.061 | [48] 0.0625 | [49] 0.0625 | [50] 0.072 | [51] 0.0583 | [52] 0.0591 | [53] 0.058 | [54] 0.0551 | [55] 0.0588 | [56] 0.0598 | [57] 0.0755 | [58] 0.0754 | [59] 0.0648 | [60] 0.121 | [61] 0.062 | [62] 0.0585 | [63] 0.0597 | [64] 0.0574 | [65] 0.075 | [66] 0.0586 | [67] 0.0871 | [68] 0.173 | [69] 0.0608 | [70] 0.0625 | [71] 0.0698 | [72] 0.0641 | [73] 0.0585 | [74] 0.0712 | [75] 0.0615 | [76] 0.0657 | [77] 0.0753 | [78] 0.0675 | [79] 0.0614 | [80] 0.093 | [81] 0.069 | [82] 0.0646 | [83] 0.0596 | [84] 0.0983 | [85] 0.0574

CCCCCCCC/C=C/CCCCCCCCOP(=O)([O-])OCC[N+](C)(C)C
active: [1] 0.0587 | [2] 0.0561 | [3] 0.053 | [4] 0.0558 | [5] 0.0546 | [6] 0.0583 | [7] 0.0745 | [8] 0.0586 | [9] 0.0563 | [10] 0.0519 | [11] 0.0586 | [12] 0.0589 | [13] 0.0556 | [14] 0.0562 | [15] 0.0694 | [16] 0.0556 | [17] 0.0555 | [18] 0.0593 | [19] 0.105 | [20] 0.0716 | locus YDR195W, strain ref2 0.0966 | [21] 0.0533 | [22] 0.0581 | [23] 0.0561 | [24] 0.0625 | [25] 0.0513 | [26] 0.0533 | [27] 0.0564 | [28] 0.0609 | [29] 0.0567 | [30] 0.0743 | [31] 0.0793 | [32] 0.0589 | [33] 0.0691 | [34] 0.0671 | [35] 0.0578 | [36] 0.0658 | [37] 0.0494 | [38] 0.0918 | [39] 0.0597 | [40] 0.0608 | [41] 0.0556 | [42] 0.0534 | [43] 0.0664 | [44] 0.0759 | [45] 0.0613 | [46] 0.0536 | [47] 0.0552 | locus YJL187C, strain SWE1, active compounds read low 0.055 | [48] 0.0575 | [49] 0.0565 | [50] 0.0556 | [51] 0.0557 | [52] 0.0528 | [53] 0.0534 | [54] 0.0482 | [55] 0.0536 | [56] 0.0544 | [57] 0.0801 | [58] 0.066 | [59] 0.0588 | [60] 0.106 | [61] 0.056 | [62] 0.0574 | [63] 0.0534 | [64] 0.0555 | [65] 0.062 | [66] 0.0548 | [67] 0.0726 | [68] 0.065 | [69] 0.0563 | [70] 0.0577 | [71] 0.0552 | [72] 0.0595 | [73] 0.0525 | [74] 0.0584 | [75] 0.0589 | [76] 0.0596 | [77] 0.0554 | [78] 0.0591 | [79] 0.0537 | [80] 0.072 | [81] 0.0546 | [82] 0.0574 | [83] 0.058 | [84] 0.0823 | [85] 0.054
